The record followed here is PubChem BioAssay AID1259400 (National Center for Advancing Translational Sciences (NCATS), 2018).

Screen size: about 350,000 compounds; about 2,100 (0.6%) were called active. Another 1% or so got no clear call; they are omitted.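 Rule for the calls: active = activity change of -60% or lower, but not beyond a set lower limit; inconclusive = change between -60% and -40%, or beyond the set limit; inactive = change above -40%.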 Shown is part of a subset that was picked to be rich in actives.
% is set by controls: 0 for no effect and ±100 for the full control effect.

Chain of Relaxin receptor 1 (Homo sapiens) (Q9HBX9 whole entry, looked up): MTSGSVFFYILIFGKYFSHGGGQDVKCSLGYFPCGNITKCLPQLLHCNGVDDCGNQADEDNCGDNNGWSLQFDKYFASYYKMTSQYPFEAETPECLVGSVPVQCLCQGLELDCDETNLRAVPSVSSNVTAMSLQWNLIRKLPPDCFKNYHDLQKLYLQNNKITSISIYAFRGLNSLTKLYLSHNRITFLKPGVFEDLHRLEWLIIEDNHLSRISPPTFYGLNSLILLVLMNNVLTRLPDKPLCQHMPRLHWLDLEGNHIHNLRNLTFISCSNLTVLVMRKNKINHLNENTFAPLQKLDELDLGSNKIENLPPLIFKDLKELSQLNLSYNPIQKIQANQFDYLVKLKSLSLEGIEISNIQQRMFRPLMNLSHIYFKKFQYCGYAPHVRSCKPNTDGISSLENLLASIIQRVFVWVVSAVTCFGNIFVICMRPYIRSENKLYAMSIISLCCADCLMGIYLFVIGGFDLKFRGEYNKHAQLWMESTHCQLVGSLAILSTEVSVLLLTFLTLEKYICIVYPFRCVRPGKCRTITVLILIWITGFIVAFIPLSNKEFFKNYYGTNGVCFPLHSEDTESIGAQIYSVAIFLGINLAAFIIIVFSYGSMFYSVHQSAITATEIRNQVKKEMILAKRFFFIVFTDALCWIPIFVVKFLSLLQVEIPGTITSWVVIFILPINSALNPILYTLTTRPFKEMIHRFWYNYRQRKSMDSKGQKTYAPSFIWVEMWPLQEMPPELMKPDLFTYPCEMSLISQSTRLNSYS

The assay has as its target Relaxin receptor 1 (Homo sapiens) (UniProt Q9HBX9). The experiment in a line: qHTS Assay for Antagonists of the Relaxin Receptor RXFP1. To be noted: HEK293-RXFP1, relaxin-stimulated cAMP HTRF, 30 min; at 57.5 µM; active compounds read low. The text has this: The relaxin hormone is involved in the variety of biological functions in normal tissues and diseases. The role of relaxin is well-established in female reproduction and parturition, mammary gland and endometrial development, maintenance of myometrial quiescence during pregnancy. Relaxin signaling through its G protein-coupled receptor (GPCR) RXFP1 results in ECM remodeling through regulation of collagen deposition, cell invasiveness, proliferation and overall tissue homeostasis. […] Recombinant human relaxin (rhRlx) is currently being tested in clinical trials as a protective agent in congestive heart failure, in treating severe preeclampsia, and as an anti-fibrotic agent in various organs. […] Upon relaxin binding RXFP1 activation leads to the activation of adenylate cyclase (AC) via G?s. cAMP will activate PKA, which phosphorylates many signaling proteins. Thus, detection of cAMP increase is an easy and reliable indication of relaxin receptor activation. To screen for antagonists of the relaxin receptor, a HEK293T cell line stably transfected with RXFP1 was used. RXFP1 activation by relaxin in presence of various concentrations of tested compounds was assayed by changes in cAMP levels as detected with a time-resolved fluorescence energy transfer (TR-FRET) cAMP detection kit.
For the primary screening, we used HTRF(R) (Homogenous Time-Resolved Fluorescence) cAMP HiRange assay (Cisbio Bioassays, 62AM6PEJ). Presence of cAMP in the cell lysate disrupts binding between the Cryptate-labeled anti-cAMP and d2-labeled cAMP pair, leading to a decrease in TR-FRET signal. The libraries were screened at two doses (57microM and 11microM), followed by a confirmation of the hits at 7-point serial dilution in the range of final concentrations [57microM - 78nM]. Data were normalized to the controls for basal activity (buffer only) and 100% activity (5 nM porcine relaxin). The EC50 values were determined from concentration-response data modeled with the standard Hill equation. NCGC Assay Protocol Summary: HiHEK (Hawaiian HEK293 LGR7 stably transfected with human RXFP1) were grown in the following media: DMEM+10%FBS+Pen/Strep + Geneticin (1mg/ml). For the assay, the cells were seeded in DMEM+Pen/Strep (with no serum & selective antibiotics) at 2,100 cells/ 3microl/well with MultiDrop Combi dispenser (Thermo Scientific, Logan, UT) onto white tissue culture treated solid bottom1536-well plates (Greiner #789173-F) and allowed to attach/recover overnight at 37 degrees C, 5% CO2. Next, 23nl/well of compound solutions in DMSO were transferred into wells with a pintool (Kalypsis, San Diego, CA). […] EC80 (relaxin at 50pM final concentration) was dispensed to the rest of the plate except columns 1&2 which were used as a negative control (EC0, buffer only), 1microl/well also. The cells were stimulated by relaxin in the presence of compounds for 30 minutes at 37 degrees C, 5% CO2. The detection reagents were prepared individually by dilution in Lysis buffer (supplied with the assay kit) just prior to dispensing. 1microl/well of cAMP-d2 and 1microl/well anti-cAMP-Eu3+-Cryptate antibodies were added simultaneously with BioRAPTR FRDtrade mark Workstation (Beckman Coulter). The plates were incubated at ambient temperature for 30 minutes and, then, FRET signal was read on Envision plate reader (PerkinElmer, Waltham, MA), at wavelengths 340nm (excitation), 615nm & 665nm (emission of donor and acceptor channels respectively).
(In general: qHTS replaces the single test concentration by a dilution series.)
`Cc1ccc(-n2nc(CO)c(C(=O)NCCc3ccccc3)n2)cc1`: the activity change, negative = inhibition is -19.5% (inactive).

As for `CCC1(CC)Cc2ccccc2-c2nc(CCl)[nH]c(=O)c21`, the activity change, negative = inhibition is -80.4% (active).

Consider `Cc1ccc(C)c(N2CCN(C(=O)Cn3nc(C)c4sc5ccccc5c4c3=O)CC2)c1`, for which the activity change, negative = inhibition was -3.69% (inactive).

As to `O=C(NCCCN1CCN(c2cccc(Cl)c2)CC1)c1nnc(Cc2ccc(F)cc2Cl)o1`, the activity change, negative = inhibition is -19.5% (inactive).

Regarding `CCOc1ccc(C(NC(=O)c2cc(OC)c(OC)c(OC)c2)c2cc(Cl)c3cccnc3c2O)cc1` (stereo not given), the activity change, negative = inhibition was -12.8% (inactive).

Take `S=c1[nH]nc(-c2cc(-c3ccccc3)n[nH]2)n1/N=C/c1c2ccccc2cc2ccccc12`: the activity change, negative = inhibition was -78.7% (active).

On to `CN1CCN(CCCNC(=O)c2ccc(/C=C3\Oc4ccccc4N(Cc4ccc(Cl)cc4)C3=O)cc2)CC1`, for which the activity change, negative = inhibition is 6.65% (inactive).

As for `O=c1oc2ccccc2c(=O)c2ccccc12`, the activity change, negative = inhibition was 10.6% (inactive).

As for `COc1ccc(Cn2ccn(Cc3cccc(OC)c3)c(=O)c2=O)cc1`, the activity change, negative = inhibition is 1.35% (inactive).

For the molecule `CCn1cc(C(=O)N2CCN(c3cc(Cl)ccc3C)CC2)c(=O)c2cc(S(=O)(=O)N3CCCC3)ccc21`, the activity change, negative = inhibition is -1.04% (inactive).

For `CCCn1c2ccccc2c2cnn(CC(=O)N3CCCC(C(=O)OCC)C3)c(=O)c21` (stereo not given), the activity change, negative = inhibition is 3.38% (inactive).

In the case of `Cc1ccccc1N/C(SCc1ccc(Cl)cc1)=C(/C#N)C(N)=O`, the activity change, negative = inhibition is -65.6% (active).

Turning to `Cc1cc(C)cc(OC(C)C(=O)Nc2nc3c(s2)CCCC3)c1` (stereo not given), the activity change, negative = inhibition is -103% (active).

Regarding `COc1ccccc1C(=O)NCC(=O)OCC(=O)Nc1nnc(-c2ccccc2)o1`, the activity change, negative = inhibition was -0.478% (inactive).

As for `CCN1CCN(C(c2ccc(C)cc2)c2c(O)cc(C)n(Cc3ccco3)c2=O)CC1` (stereo not given), the activity change, negative = inhibition was -15.2% (inactive).

For the molecule `O=C(COC(=O)c1ccccn1)NNC(=O)c1ccc(Br)cc1`, the activity change, negative = inhibition is -5.4% (inactive).

Regarding `O=c1oc2ccccc2cc1-c1csc(Nc2ccc(O)cc2)n1`, the activity change, negative = inhibition was -97% (active).

With `Cc1ccc2nsnc2c1NC(=O)c1ccccc1[N+](=O)[O-]`, the activity change, negative = inhibition was -9.18% (inactive).

On to `Cc1ccc(-c2nc3ccccn3c2Nc2c(C)cccc2C)o1`, for which the activity change, negative = inhibition was -10.4% (inactive).

As to `COc1ccc(N2CCN(C(=O)CNC(=O)c3ccc(Br)o3)CC2)cc1`, the activity change, negative = inhibition is -3.36% (inactive).

Take `Cc1cc(C)c2oc(C(=O)Nc3ccc(S(=O)(=O)N4CCCCCC4)cc3)cc(=O)c2c1`: the activity change, negative = inhibition is -1.32% (inactive).

Turning to `CCOc1ccc(N(C(=O)c2snc(C(N)=O)c2N)C(C(=O)NCC2CCCO2)c2c[nH]c3ccccc23)cc1` (stereo not given), the activity change, negative = inhibition was -6.04% (inactive).

For the molecule `OCC(CO)(CO)NCc1ccc(-c2ccccc2)cc1`, the activity change, negative = inhibition is -7.18% (inactive).

As to `Cc1ccc(SCc2c(C(=O)N/N=C/c3cccnc3)nnn2-c2nonc2N)cc1`, the activity change, negative = inhibition is -106% (active).

For the molecule `Fc1cnc(N2CCOCC2)nc1NCc1ccccc1`, the activity change, negative = inhibition was 11.7% (inactive).

Turning to `CCN(CC)S(=O)(=O)c1nnc(NC(=O)COc2ccccc2Cl)s1`, the activity change, negative = inhibition is -10.5% (inactive).

As to `CC(=O)c1ccc(NC(=O)CSc2c(C(C)C)cnc3c2c(=O)n(C)c(=O)n3C)cc1`, the activity change, negative = inhibition was 3.09% (inactive).

Regarding `COc1cc(CNC2CCCCC2)c(Br)cc1OC1CCCC1`, the activity change, negative = inhibition is -7.24% (inactive).

Turning to `CC(C)OC(=O)c1ccc(NCc2cc(O)ccc2O)cc1Cl`, the activity change, negative = inhibition is -85.7% (active).

On to `Cc1cc(NC(=O)c2cccc(Cl)c2)ccc1-c1cc2ccccc2oc1=O`, for which the activity change, negative = inhibition is -4.13% (inactive).

As for `COC(=O)C(NC(C)=O)(Nc1nc2c(s1)CCCC2)C(F)(F)F` (stereo not given), the activity change, negative = inhibition was -2.87% (inactive).

Take `O=C(NNC(=O)c1ccc(-c2ccccc2)cc1)Nc1ccccc1`: the activity change, negative = inhibition is -86.2% (active).

`COc1cccc(/C=C2\SC(=S)N(CCCC(=O)N3CCOCC3)C2=O)c1`: the activity change, negative = inhibition is 9.2% (inactive).

Regarding `COc1ccc(N2CCN(C(=O)C3CCCN(C(=O)c4cc5sccc5n4C)C3)CC2)cc1` (stereo not given), the activity change, negative = inhibition was -23.3% (inactive).

For `Cc1ccccc1NC(=O)CSC(=O)c1ccccc1`, the activity change, negative = inhibition is -0.348% (inactive).

`Cc1nn(-c2ccccc2)c(Cl)c1/C=N/NC(=O)c1nn(C)cc1[N+](=O)[O-]`: the activity change, negative = inhibition was -8.41% (inactive).

With `COC(=O)Nc1nc2ccc(C(=O)C3CC3)cc2[nH]1`, the activity change, negative = inhibition is 14.8% (inactive).

Regarding `Cn1cnnc1SCC(=O)Nc1ccc(N2CCOCC2)cc1`, the activity change, negative = inhibition is -11.8% (inactive).

For the molecule `O=C(Nc1ccc(Oc2ccccc2)cc1)C1CCN(S(=O)(=O)c2ccc(Cl)cc2)CC1`, the activity change, negative = inhibition was -26.7% (inactive).

On to `O=C(C[n+]1ccc2c(c1)nnn2-c1ccccc1)c1ccc(Cl)cc1`, for which the activity change, negative = inhibition was -11.1% (inactive).

`C/C=C/C=N/NC(=O)c1ccncc1`: the activity change, negative = inhibition was 14.4% (inactive).

Consider `COc1ccc(C2Sc3ccccc3NC3=C2C(=O)c2ccccc23)c(OC)c1OC` (stereo not given), for which the activity change, negative = inhibition was 3.16% (inactive).

On to `O=C(O)c1ccc(N/N=C/c2cn(-c3ccccc3)nc2-c2cccs2)cc1`, for which the activity change, negative = inhibition is -105% (active).

`Cc1ccc(Nc2c(-c3ccc(N(C)C)cc3)nc3nc[nH]n23)cc1`: the activity change, negative = inhibition is -4.77% (inactive).

On to `COCCCNC(=O)c1c(NC(=O)c2cc(=O)c3cc(C)c(C)cc3o2)sc2c1CCCC2`, for which the activity change, negative = inhibition is -4.73% (inactive).
